# Read-outs that look alike come from different tables or passages of the source.
# Key:
# Parameters in all cases: species or system human, MV4-11 + K-562 + COLO205 + SK-N-BE2 + OVCAR-8
# JAK2 = details: read-out: apparent Kd, compound concentrations: 100 nM and 1000 nM (sheet 'Samples'), n = 1
# BMPR1B = details: read-out: apparent Kd, n = 1
# DDR2 = details: read-out: apparent Kd, n = 1
# PLK4 = details: read-out: apparent Kd, compound concentrations: 100 nM and 1000 nM (sheet 'Samples'), n = 1
# PRKD2 = details: read-out: apparent Kd, compound concentrations: 100 nM and 1000 nM (sheet 'Samples'), n = 1
# PRKD3 = details: read-out: apparent Kd, compound concentrations: 100 nM and 1000 nM (sheet 'Samples'), n = 1
# TGFBR1 = details: read-out: apparent Kd, n = 1
# ZAK = details: read-out: apparent Kd, n = 1
# FLT4 = details: read-out: apparent Kd, n = 1
# MAPK9 = details: read-out: apparent Kd; compound concentrations:100 nM and 1000 nM (sheet 'Samples'); n = 1
# AKT1 = details: read-out: apparent Kd, n = 1
# RIOK2 = details: read-out: apparent Kd, n = 1
# DJA1 = system: T1, DJA1; details: read-out: apparent Kd; compound concentrations: 100 nM and 1000 nM (sheet 'Samples'), CATDS: 0.205535073981469; n = 1
# T1 construct: gene DNAJA1
# MAP2K5 = details: read-out: apparent Kd; compound concentrations: 100 nM and 1000 nM (sheet 'Samples'), CATDS: 2.4851428787040001E-2; n = 1
# EPHB6 = details: read-out: apparent Kd, n = 1
# BTK = details: read-out: apparent Kd, n = 1
# TNK2 = details: read-out: apparent Kd, n = 1
# [1] = compound concentrations:100 nM and 1000 nM (sheet 'Samples')
structure (smiles),measurement,setting,value
COc1ccccc1CNC1=NC(=O)/C(=C/c2ccc3ncccc3c2)S1 [RO4503315-000],potency estimated from few doses,JAK2; CATDS: 8.0204348967342395E-2,755 nM
CN1C(=O)c2ccccc2N(C)c2nc(Nc3cnn(C4CCNCC4)c3)ncc21 [XMD-17-51],potency estimated from few doses,"BMPR1B; compound concentrations: 100 nM and 1000 nM (sheet 'Samples'), CATDS: 1.5845545997130402E-2",986 nM
same,potency estimated from few doses,"DDR2; compound concentrations: 100 nM and 1000 nM (sheet 'Samples'), CATDS: 2.76833558022507E-2",189 nM
same,potency estimated from few doses,JAK2; CATDS: 1.8456350462982201E-2,580 nM
same,potency estimated from few doses,PLK4; CATDS: 4.7474552673817297E-2,56.7 nM
same,potency estimated from few doses,PRKD2; CATDS: 1.4106382440731599E-2,1620 nM
same,potency estimated from few doses,PRKD3; CATDS: 1.40532268775709E-2,1650 nM
same,potency estimated from few doses,"TGFBR1; compound concentrations: 100 nM and 1000 nM (sheet 'Samples'), CATDS: 2.2276499347081799E-2",333 nM
Nc1nc(-c2cccnc2)c(-c2ccnc3ccccc23)s1 [GW684083X],potency estimated from few doses,ZAK; [1],1440 nM
CNC1=NC(=O)/C(=C/c2ccc3ncccc3c2)S1 [RO4595949-000],potency estimated from few doses,JAK2; CATDS: 6.3201453255696996E-2,790 nM
same,potency estimated from few doses,PRKD2; CATDS: 5.1323444817528999E-2,1770 nM
CCn1cc(-c2ccnc3[nH]c(-c4cccc(CN(C)C)c4)cc23)c(-c2ccc(NC(=O)N(C)C)cc2)n1 [GSK1070916],potency estimated from few doses,DDR2; [1],1830 nM
CS(=O)(=O)Cc1ccc(Nc2nccc(-c3c(-c4cccc(NC(=O)C5CCCCC5)c4)nn4ncccc34)n2)cc1 [GSK350559A],potency estimated from few doses,FLT4; [1],995 nM
same,potency estimated from few doses,MAPK9,932 nM
NC1=NC(=O)/C(=C/c2ccc3ncccc3c2)S1 [RO4569139-000],potency estimated from few doses,JAK2; CATDS: 8.9240627559774202E-2,708 nM
same,potency estimated from few doses,PRKD3; CATDS: 6.7072777002688294E-2,1930 nM
CCc1nc(-c2cccc(N(C)S(=O)(=O)c3ccccc3)c2)c(-c2ccnc(Nc3ccc(N4CCN(C(C)=O)CC4)nc3)n2)s1 [GSK1645895A],potency estimated from few doses,"ZAK; compound concentrations: 100 nM and 1000 nM (sheet 'Samples'), CATDS: 0.12983068767625999",2300 nM
Cc1cccc(-c2cc(-c3c[nH]nc3-c3ccccn3)ccn2)c1 [GW679395X],potency estimated from few doses,AKT1; [1],1770 nM
same,potency estimated from few doses,RIOK2; [1],1630 nM
same,potency estimated from few doses,TGFBR1; [1],2190 nM
COc1cc(Nc2nccc(N3CCC(NC(=O)c4cccc(C#N)c4)C3)n2)cc(OC)c1OC (centres unmarked) [GSK1379751A],potency estimated from few doses,DJA1,817 nM
COc1ccc(Nc2nccc(N3CCC(NC(=O)Nc4ccc5c(c4)OCO5)C3)n2)cc1 (centres unmarked) [GSK1379745A],potency estimated from few doses,"AKT1; compound concentrations: 100 nM and 1000 nM (sheet 'Samples'), CATDS: 3.7255828319427503E-2",1760 nM
same,potency estimated from few doses,"BMPR1B; compound concentrations: 100 nM and 1000 nM (sheet 'Samples'), CATDS: 0.106136196425884",316 nM
same,potency estimated from few doses,"RIOK2; compound concentrations: 100 nM and 1000 nM (sheet 'Samples'), CATDS: 4.3222091528321002E-2",1280 nM
Cc1ccc(O)cc1Nc1ccnc2cc(-c3ccccn3)ccc12.Cl [GW440139A],potency estimated from few doses,"BMPR1B; compound concentrations: 100 nM and 1000 nM (sheet 'Samples'), CATDS: 2.7107507605443299E-2",941 nM
same,potency estimated from few doses,"TGFBR1; compound concentrations: 100 nM and 1000 nM (sheet 'Samples'), CATDS: 4.4422303259643102E-2",115 nM
COc1cccc(-n2ncc3c(N/N=C/c4ccc(C(=O)NCCN(C)C)cc4)ncnc32)c1.Cl [GW784307A],potency estimated from few doses,"BMPR1B; compound concentrations: 100 nM and 1000 nM (sheet 'Samples'), CATDS: 3.8430447981996803E-2",486 nM
same,potency estimated from few doses,MAP2K5,2320 nM
same,potency estimated from few doses,"TGFBR1; compound concentrations: 100 nM and 1000 nM (sheet 'Samples'), CATDS: 3.91809843911003E-2",460 nM
same,potency estimated from few doses,"ZAK; compound concentrations: 100 nM and 1000 nM (sheet 'Samples'), CATDS: 3.20798372195591E-2",834 nM
NC(=O)c1cccc(Nc2nccc(Nc3cccc4[nH]ncc34)n2)c1 [GW782612X],potency estimated from few doses,"DDR2; compound concentrations: 100 nM and 1000 nM (sheet 'Samples'), CATDS: 3.15347900030735E-2",2580 nM
same,potency estimated from few doses,"TGFBR1; compound concentrations: 100 nM and 1000 nM (sheet 'Samples'), CATDS: 5.60805138513292E-2",406 nM
COc1cc(Nc2ccnc3cc(-c4ccncc4)ccc23)cc(OC)c1OC.Cl [GW494610A],potency estimated from few doses,"BMPR1B; compound concentrations: 100 nM and 1000 nM (sheet 'Samples'), CATDS: 3.91672481095015E-2",233 nM
same,potency estimated from few doses,"EPHB6; compound concentrations: 100 nM and 1000 nM (sheet 'Samples'), CATDS: 2.9510558776715799E-2",536 nM
same,potency estimated from few doses,"TGFBR1; compound concentrations: 100 nM and 1000 nM (sheet 'Samples'), CATDS: 2.6595956704932502E-2",765 nM
O=C1N=C(NCc2cccs2)SC1Cc1ccc2ncccc2c1 (centres unmarked) [RO4629078-000],potency estimated from few doses,"BTK; compound concentrations: 100 nM and 1000 nM (sheet 'Samples'), CATDS: 1.32457116906247E-2",360 nM
same,potency estimated from few doses,"FLT4; compound concentrations: 100 nM and 1000 nM (sheet 'Samples'), CATDS: 1.2746443799933199E-2",389 nM
same,potency estimated from few doses,PLK4; CATDS: 1.60355035004788E-2,254 nM
same,potency estimated from few doses,PRKD2; CATDS: 7.0804860166384202E-3,2110 nM
same,potency estimated from few doses,PRKD3; CATDS: 7.3913708056946199E-3,1750 nM
same,potency estimated from few doses,"TNK2; compound concentrations: 100 nM and 1000 nM (sheet 'Samples'), CATDS: 1.95530569334194E-2",183 nM
O=C1N=C(NCCc2cccc(Cl)c2)S/C1=C\c1ccc2ncccc2c1 [RO4509201-000],potency estimated from few doses,JAK2; CATDS: 7.2632093710390006E-2,736 nM
Cc1ccc(O)cc1Nc1ccnc2cc(-c3ccc(CN4CCCCC4)o3)ccc12 [GW557777X],potency estimated from few doses,"BMPR1B; compound concentrations: 100 nM and 1000 nM (sheet 'Samples'), CATDS: 2.1920480328631101E-2",73.2 nM
same,potency estimated from few doses,"BTK; compound concentrations: 100 nM and 1000 nM (sheet 'Samples'), CATDS: 1.36078174892899E-2",960 nM
same,potency estimated from few doses,"DDR2; compound concentrations: 100 nM and 1000 nM (sheet 'Samples'), CATDS: 1.39203861332134E-2",800 nM
same,potency estimated from few doses,"FLT4; compound concentrations: 100 nM and 1000 nM (sheet 'Samples'), CATDS: 1.3507307153085599E-2",1020 nM
same,potency estimated from few doses,PRKD2; CATDS: 2.1213632342937001E-2,83.5 nM
same,potency estimated from few doses,PRKD3; CATDS: 1.7058744664209799E-2,226 nM
same,potency estimated from few doses,"TGFBR1; compound concentrations: 100 nM and 1000 nM (sheet 'Samples'), CATDS: 1.55635860325104E-2",377 nM
same,potency estimated from few doses,"ZAK; compound concentrations: 100 nM and 1000 nM (sheet 'Samples'), CATDS: 1.4248568360294899E-2",672 nM
CCN(CC)CCOc1ccc(Nc2ncc3cc(-c4c(Cl)cccc4Cl)c(=O)n(C)c3n2)cc1 [SB-601273],potency estimated from few doses,BMPR1B; [1],239 nM
same,potency estimated from few doses,BTK; [1],318 nM
same,potency estimated from few doses,DDR2; [1],319 nM
same,potency estimated from few doses,EPHB6; [1],175 nM
same,potency estimated from few doses,TGFBR1; [1],270 nM
same,potency estimated from few doses,TNK2; [1],87.3 nM
